This is part of a sample that, as a whole, favours compounds with a hit. Of some 79,000 tested, about 15% had one in any assay. Values without a mark were called inactive. The source made the active and inactive calls. No stated cut-off is given here; in the data, active means growth inhibition above about 70%; inactive means the rest.
Legend:
[1] = NCI Yeast Anticancer Drug Screen. Data for the rad52 strain (AID 147);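 further: 0% = growth of vehicle-treated control cultures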; conditions: S. cerevisiae rad52 mutant growth inhibition, stronger effect = higher value
In short: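 Measured: yeast growth inhibition. System: strain with a defined DNA damage repair alteration. Reference: vehicle-treated control cultures.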

[2] = NCI Yeast Anticancer Drug Screen. Data for the wt1 strain (AID 149);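 further: 0% = growth of vehicle-treated wt1 cultures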; conditions: S. cerevisiae wt1 strain (SPY 50644) growth inhibition, stronger effect = higher value
In short: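 Each compound is tested on wt1 yeast and the loss of growth versus vehicle gives the inhibition value.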

[3] = NCI Yeast Anticancer Drug Screen. Data for the rad50EPP+ strain (AID 151);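 further: 0% = growth of vehicle-treated control cultures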; conditions: S. cerevisiae rad50 mutant strain, stronger effect = higher value
In short: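 One strain with a rad50 alteration (rad50EPP+) was compound-treated, its growth then compared to that of vehicle controls.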

[4] = NCI Yeast Anticancer Drug Screen. Data for the mgt1 strain (AID 153); conditions: S. cerevisiae mgt1 mutant growth inhibition, stronger effect = higher value
In short: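 After exposure of the mgt1 yeast mutant to compound, growth was measured and reported as inhibition compared with vehicle controls.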

[5] = NCI Yeast Anticancer Drug Screen. Data for the rad50 strain (AID 155);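 further: 0% = growth of vehicle-only cultures of the same strain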; conditions: S. cerevisiae rad50 strain growth inhibition, stronger effect = higher value
In short: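 Vehicle-treated cultures provide the reference for the growth inhibition reported for compound-exposed, repair-deficient yeast.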

[6] = NCI Yeast Anticancer Drug Screen. Data for the mec2-1 strain (AID 157); conditions: S. cerevisiae mec2-1 strain, stronger effect = higher value
In short: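 Test agents were screened against the mec2-1 yeast strain, with defined DNA repair or cell cycle alteration. Growth was scored as inhibition against vehicle-only controls.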

[7] = NCI Yeast Anticancer Drug Screen. Data for the rad14 strain (AID 159);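 further: 0% = growth of vehicle-treated control cultures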; conditions: S. cerevisiae rad14 strain growth inhibition, stronger effect = higher value
In short: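 Inhibition of growth is reported for a repair-deficient yeast mutant following compound treatment, calculated relative to cultures that received vehicle.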

[8] = NCI Yeast Anticancer Drug Screen. Data for the sgs1 mgt1 strain (AID 161);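 further: 0% = growth of cultures given vehicle only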; conditions: S. cerevisiae sgs1 mgt1 strain, stronger effect = higher value
In short: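 Mutant yeast exposed to compound; growth scored against vehicle-only wells.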

[9] = NCI Yeast Anticancer Drug Screen. Data for the CLN2oe strain (AID 163);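 further: 0% = growth of vehicle-only control cultures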; conditions: S. cerevisiae CLN2oe strain, stronger effect = higher value
In short: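 Here, growth inhibition in a cell-cycle-altered yeast strain after compound exposure was quantified against vehicle control growth.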

[10] = NCI Yeast Anticancer Drug Screen. Data for the cln2 rad14 strain (AID 165);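 further: 0% = growth equal to vehicle treated cultures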; conditions: S. cerevisiae cln2 rad14 strain, stronger effect = higher value
In short: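 Growth of compound-exposed yeast (cln2 rad14 genotype) measured and expressed as inhibition relative to vehicle.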

[11] = NCI Yeast Anticancer Drug Screen. Data for the bub3 strain (AID 167); conditions: S. cerevisiae bub3 mutant strain, stronger effect = higher value
In short: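 Mutant yeast screening strain plus compound; vehicle-treated cultures serve as the 0% inhibition reference.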

[12] = NCI Yeast Anticancer Drug Screen. Data for the wt2 strain (AID 169); conditions: S. cerevisiae wt2 strain growth inhibition, stronger effect = higher value
In short: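 Genetically defined yeast strains from a DNA-repair/cell-cycle panel were used. Compound-exposed yeast growth was measured, and the inhibition was calculated relative to vehicle treatment.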

[13] = NCI Yeast Anticancer Drug Screen. Data for the sgs1 strain (AID 173);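 further: 0% = growth of vehicle-only control cultures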; conditions: S. cerevisiae sgs1 mutant, stronger effect = higher value
In short: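 Relative growth inhibition, referenced to vehicle, was determined in a yeast strain with a defined alteration affecting DNA damage repair or cell cycle control after compound exposure.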

[14] = NCI Yeast Anticancer Drug Screen. Data for the mlh1 rad18 strain (AID 175); conditions: S. cerevisiae mlh1 rad18 strain growth inhibition, stronger effect = higher value
In short: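 In this whole-cell yeast screen, a strain with altered DNA damage repair is challenged with compound, and its growth is measured against matched vehicle-treated controls.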

[15] = NCI Yeast Anticancer Drug Screen. Data for the rad18 strain (AID 177); conditions: S. cerevisiae rad18 mutant growth inhibition, stronger effect = higher value
In short: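 Screen uses a yeast strain with a defined lesion in DNA damage repair; compound effect is read as loss of growth compared to untreated vehicle cultures.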

[16] = NCI Yeast Anticancer Drug Screen. Data for the mlh1 strain (AID 171);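 further: 0% = growth of vehicle-treated control cultures of the same strain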; conditions: S. cerevisiae mlh1 strain growth inhibition, stronger effect = higher value
In short: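 Here the genetically defined yeast mutant is grown with each compound, and the extent to which its growth falls below that of vehicle-exposed cells is reported.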

[17] = at 5.0 µM (retest, dose inferred, filed as 0.5)
[18] = at 50.0 µM (retest, dose inferred, filed as 5.0)

`O=C(Nc1ccccc1)OCCc1ccc(Cl)c(Cl)c1` showed a growth inhibition ([1]; at 1.2 µM) of 0%, a growth inhibition ([1]; at 3.7 µM) of 10% and a growth inhibition ([1]; at 11.0 µM) of 20%. The growth inhibition ([1]; at 33.0 µM) was 20%, the growth inhibition ([1]; at 100.0 µM) was 52% and the growth inhibition ([2]; at 1.2 µM) was -4%. For the same molecule, the growth inhibition ([2]; at 3.7 µM) was -7%, the growth inhibition ([2]; at 11.0 µM) was -9% and the growth inhibition ([2]; at 33.0 µM) was 16%. It also gave a growth inhibition ([2]; at 100.0 µM) of 8%, a growth inhibition ([3]; at 1.2 µM) of 7% and a growth inhibition ([3]; at 3.7 µM) of 26%. For the same molecule, the growth inhibition ([3]; at 11.0 µM) was 39%, the growth inhibition ([3]; at 33.0 µM) was 29% and the growth inhibition ([3]; at 100.0 µM) was 30%. For the same molecule, the growth inhibition ([4]; at 1.2 µM) was -4%, the growth inhibition ([4]; at 3.7 µM) was -4% and the growth inhibition ([4]; at 11.0 µM) was 7%. It also gave a growth inhibition ([4]; at 33.0 µM) of 14%, a growth inhibition ([4]; at 100.0 µM) of 37% and a growth inhibition ([5]; at 1.2 µM) of -2%. For the same molecule, the growth inhibition ([5]; at 3.7 µM) was 13%, the growth inhibition [5, 17] was 0% and the growth inhibition ([5]; at 11.0 µM) was 29%. The growth inhibition ([5]; at 33.0 µM) was 66%, the growth inhibition [5, 18] was 74% (active) and the growth inhibition ([5]; at 50.0 µM) was 86.7% (active). It also gave a growth inhibition ([5]; at 100.0 µM) of 51%, a growth inhibition ([6]; at 1.2 µM) of -3% and a growth inhibition ([6]; at 3.7 µM) of -4%. The growth inhibition [6, 17] was 0%, the growth inhibition ([6]; at 11.0 µM) was -3% and the growth inhibition ([6]; at 33.0 µM) was 20%. The growth inhibition [6, 18] was 65%, the growth inhibition ([6]; at 50.0 µM) was 95.3% (active) and the growth inhibition ([6]; at 100.0 µM) was 47%. It also gave a growth inhibition ([7]; at 1.2 µM) of -5%, a growth inhibition ([7]; at 3.7 µM) of 1% and a growth inhibition ([7]; at 11.0 µM) of 15%. For the same molecule, the growth inhibition ([7]; at 33.0 µM) was 31%, the growth inhibition ([7]; at 100.0 µM) was 53% and the growth inhibition [8, 17] was 8%. For the same molecule, the growth inhibition [8, 18] was 54%, the growth inhibition ([8]; at 50.0 µM) was 75.8% (active) and the growth inhibition ([9]; at 1.2 µM) was -8%. It also gave a growth inhibition ([9]; at 3.7 µM) of -4%, a growth inhibition ([9]; at 11.0 µM) of 26% and a growth inhibition ([9]; at 33.0 µM) of 53%. The growth inhibition ([9]; at 100.0 µM) was 58%, the growth inhibition [10, 17] was -8% and the growth inhibition [10, 18] was 85% (active). The growth inhibition ([10]; at 50.0 µM) was 86% (active), the growth inhibition ([11]; at 1.2 µM) was -1% and the growth inhibition ([11]; at 3.7 µM) was 2%. For the same molecule, the growth inhibition [11, 17] was 6%, the growth inhibition ([11]; at 11.0 µM) was 37% and the growth inhibition ([11]; at 33.0 µM) was 75% (active). For the same molecule, the growth inhibition [11, 18] was 83% (active), the growth inhibition ([11]; at 50.0 µM) was 90.2% (active) and the growth inhibition ([11]; at 100.0 µM) was 52%. For the same molecule, the growth inhibition ([12]; at 1.2 µM) was -7%, the growth inhibition ([12]; at 3.7 µM) was -6% and the growth inhibition ([12]; at 11.0 µM) was 5%. For the same molecule, the growth inhibition ([12]; at 33.0 µM) was 24%, the growth inhibition ([12]; at 100.0 µM) was 8% and the growth inhibition ([13]; at 1.2 µM) was -19%. For the same molecule, the growth inhibition ([13]; at 3.7 µM) was -9%, the growth inhibition ([13]; at 11.0 µM) was 2% and the growth inhibition ([13]; at 33.0 µM) was 22%. For the same molecule, the growth inhibition ([13]; at 100.0 µM) was 47%, the growth inhibition [14, 17] was 1% and the growth inhibition [14, 18] was 60%. The growth inhibition ([14]; at 50.0 µM) was 58.9%, the growth inhibition ([15]; at 1.2 µM) was -4% and the growth inhibition ([15]; at 3.7 µM) was 7%. The growth inhibition ([15]; at 11.0 µM) was 17%, the growth inhibition ([15]; at 33.0 µM) was 45% and the growth inhibition ([15]; at 100.0 µM) was 53%.

For `O=C1c2cc([N+](=O)[O-])ccc2-c2cccc(F)c21`, the growth inhibition ([1]; at 1.2 µM) was 14%, the growth inhibition ([1]; at 3.7 µM) was 31% and the growth inhibition ([1]; at 11.0 µM) was 57%. For the same molecule, the growth inhibition ([1]; at 33.0 µM) was 82% (active), the growth inhibition ([1]; at 100.0 µM) was 87% (active) and the growth inhibition ([2]; at 1.2 µM) was -1%. It also gave a growth inhibition ([2]; at 3.7 µM) of -2%, a growth inhibition ([2]; at 11.0 µM) of 8% and a growth inhibition ([2]; at 33.0 µM) of 10%. It also gave a growth inhibition ([2]; at 100.0 µM) of 20%, a growth inhibition ([3]; at 1.2 µM) of 9% and a growth inhibition ([3]; at 3.7 µM) of 27%. The growth inhibition ([3]; at 11.0 µM) was 49%, the growth inhibition ([3]; at 33.0 µM) was 69% and the growth inhibition ([3]; at 100.0 µM) was 75% (active). The growth inhibition ([4]; at 1.2 µM) was 1%, the growth inhibition ([4]; at 3.7 µM) was -5% and the growth inhibition ([4]; at 11.0 µM) was 12%. The growth inhibition ([4]; at 33.0 µM) was 20%, the growth inhibition ([4]; at 100.0 µM) was 28% and the growth inhibition ([5]; at 1.2 µM) was 12%. It also gave a growth inhibition ([5]; at 3.7 µM) of 32%, a growth inhibition [5, 17] of 7% and a growth inhibition ([5]; at 11.0 µM) of 61%. For the same molecule, the growth inhibition ([5]; at 33.0 µM) was 84% (active), the growth inhibition [5, 18] was 60% and the growth inhibition ([5]; at 50.0 µM) was 91.9% (active). The growth inhibition ([5]; at 100.0 µM) was 83% (active), the growth inhibition ([6]; at 1.2 µM) was 0% and the growth inhibition ([6]; at 3.7 µM) was 3%. It also gave a growth inhibition [6, 17] of 1%, a growth inhibition ([6]; at 11.0 µM) of 13% and a growth inhibition ([6]; at 33.0 µM) of 23%. The growth inhibition [6, 18] was 7%, the growth inhibition ([6]; at 50.0 µM) was 59.7% and the growth inhibition ([6]; at 100.0 µM) was 41%. The growth inhibition ([7]; at 1.2 µM) was 5%, the growth inhibition ([7]; at 3.7 µM) was 11% and the growth inhibition ([7]; at 11.0 µM) was 26%. It also gave a growth inhibition ([7]; at 33.0 µM) of 42%, a growth inhibition ([7]; at 100.0 µM) of 61% and a growth inhibition [8, 17] of 12%. The growth inhibition [8, 18] was 41%, the growth inhibition ([8]; at 50.0 µM) was 67.3% and the growth inhibition ([9]; at 1.2 µM) was -2%. The growth inhibition ([9]; at 3.7 µM) was 0%, the growth inhibition ([9]; at 11.0 µM) was 6% and the growth inhibition ([9]; at 33.0 µM) was 15%. It also gave a growth inhibition ([9]; at 100.0 µM) of 22%, a growth inhibition [10, 17] of 18% and a growth inhibition [10, 18] of 30%. It also gave a growth inhibition ([10]; at 50.0 µM) of 54.9%, a growth inhibition ([11]; at 1.2 µM) of -4% and a growth inhibition ([11]; at 3.7 µM) of -7%. The growth inhibition [11, 17] was 1%, the growth inhibition ([11]; at 11.0 µM) was 8% and the growth inhibition ([11]; at 33.0 µM) was 16%. It also gave a growth inhibition [11, 18] of 8%, a growth inhibition ([11]; at 50.0 µM) of 33.1% and a growth inhibition ([11]; at 100.0 µM) of 25%. For the same molecule, the growth inhibition ([12]; at 1.2 µM) was -1%, the growth inhibition ([12]; at 3.7 µM) was 3% and the growth inhibition ([12]; at 11.0 µM) was 4%. For the same molecule, the growth inhibition ([12]; at 33.0 µM) was 17%, the growth inhibition ([12]; at 100.0 µM) was 46% and the growth inhibition ([16]; at 1.2 µM) was -3%. The growth inhibition ([16]; at 3.7 µM) was 5%, the growth inhibition ([16]; at 11.0 µM) was 13% and the growth inhibition ([16]; at 33.0 µM) was 22%. For the same molecule, the growth inhibition ([16]; at 100.0 µM) was 44%, the growth inhibition ([13]; at 1.2 µM) was 3% and the growth inhibition ([13]; at 3.7 µM) was 10%. It also gave a growth inhibition ([13]; at 11.0 µM) of 21%, a growth inhibition ([13]; at 33.0 µM) of 34% and a growth inhibition ([13]; at 100.0 µM) of 52%. The growth inhibition ([15]; at 1.2 µM) was 45%, the growth inhibition ([15]; at 3.7 µM) was 78% (active) and the growth inhibition ([15]; at 11.0 µM) was 90% (active). The growth inhibition ([15]; at 33.0 µM) was 93% (active) and the growth inhibition ([15]; at 100.0 µM) was 89% (active).

From PubChem BioAssay (NCI)
